Measured values taken from PubChem BioAssay (NCI).
Compounds without any hit were thinned out: in the full panel of roughly 83,000, 20% have a hit.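 Single-dose data. Exposure time 48 hours. Values below 10 considered active.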 Active and inactive are the calls of the source.

Test system: EKVX NSCLC
Assay: NCI-60 one-dose screen, 48 h (100 = growth as untreated, 0 = no growth, -100 = all killed)
Settings: 10 µM unless noted

Q: For `COc1ccccc1N1CCN(CC(O)COc2c(Br)c(Br)c(Br)c3c2OC(C)(C)C3)CC1` (stereo not drawn), which growth is on record?
A: 117% (inactive)

Q: With `CC(=O)N[C@@H](CNC(=O)c1cc(NC(=O)c2cc(NC(=O)c3cc(NC(=O)c4nccn4C)cn3C)cn2C)cn1C)CC(=O)Nc1cn(C)c(C(=O)Nc2cc(C(=O)Nc3cc(C(=O)Nc4cc(C(=O)NCCCN(C)CCCNC(=O)c5cccc(C(=O)O)c5)n(C)c4)n(C)c3)n(C)c2)n1` as the compound, how does the growth read?
A: 102% (inactive)

Q: For `O=[N+]([O-])c1ccc(NS(=O)(=O)c2cc(Cl)ccc2Cl)c2ccccc12`, which growth is on record?
A: 50.9% (inactive)

Q: With `CN1CCN(C(=O)/C=C/c2ccc([N+](=O)[O-])o2)CC1` as the compound, how does the growth read?
A: 132% (inactive)

Q: How did the growth turn out when `CCn1cc(/C=C2\Oc3cc(OCC#N)ccc3C2=O)c2cc(OC)ccc21` was run?
A: 47.8% (inactive)

Q: With `S=c1ssnc1-c1ccccn1` as the compound, how does the growth read?
A: 65.2% (inactive)

Q: Which growth does the source give for `COc1ccc2c(c1)nnc1c3cccnc3[nH]c21` here?
A: 34.2% (inactive)

Q: With `COc1cccc(/C=N/C(=S)NC2(C)C3CCC(C3)C2(C)C)c1O` (stereo not drawn) as the compound, how does the growth read?
A: 102% (inactive)

Q: For `CC1(C)Cc2c(Br)c(Br)c(Br)c(OCC(O)CN3CCN(c4ccccn4)CC3)c2O1` (stereo not drawn), which growth is on record?
A: 95.3% (inactive)

Q: `O=C1OC(c2ccc(-c3ccccc3)cc2)=C/C1=C/C=C/c1ccccc1` was tested. Which growth did it give?
A: 102% (inactive)

Q: Which growth does the source give for `CCCCCn1ncc(-c2c(O)c(O)cc3c(O)c(-c4c(C)cc5c(-c6cnn(CCCCC)n6)c(O)c(O)cc5c4O)c(C)cc23)n1` here?
A: 9.87% (active)

Q: How did the growth turn out when `CCC1S/C(=N\N=C(/C)c2cc3ccccc3o2)N(c2ccccc2)C1=O` (stereo not drawn) was run?
A: 135% (inactive)

Q: Which growth does the source give for `CS(=O)(=O)OCC(COS(C)(=O)=O)C(c1ccccc1)c1ccccc1` here?
A: 99.1% (inactive)

Q: How did the growth turn out when `CC(=O)c1cc2c(N)c(C(=O)Nc3cccc(Cl)c3)sc2nc1C` was run?
A: 76.5% (inactive)

Q: For `ClC1c2ccccc2CCc2ccccc21`, which growth is on record?
A: 94% (inactive)

Q: For `CCOC(=O)C(C)(CSSCC(C)(NC(=O)c1ccc2ccccc2c1)C(=O)OCC)NC(=O)c1ccc2ccccc2c1` (stereo not drawn), which growth is on record?
A: 90.3% (inactive)

Q: `COc1ccccc1S(=O)(=O)Nc1ccc2c3c(cc(-c4ccoc4)nc13)C(=O)N2C` was tested. Which growth did it give?
A: 66.4% (inactive)

Q: With `CN1CCN(Cn2nc(-c3cc(Cl)cc(Cl)c3Cl)n(/N=C/c3ccc(Cl)cc3)c2=S)CC1` as the compound, how does the growth read?
A: 118% (inactive)

Q: `Cc1ccn2cc(Cc3cc(=O)oc4c3ccc3ccccc34)c(=O)nc2c1` was tested. Which growth did it give?
A: 92.5% (inactive)

Q: Which growth does the source give for `C=C1C(=O)O[C@H]2[C@H]1CC/C(COC(=O)c1ccc(Br)cc1)=C\CC[C@@]1(C)O[C@@H]21` here?
A: -41.3% (active)

Q: How did the growth turn out when `COc1cc2ncnc(Oc3ccc(NC(=O)Nc4ccc(CN5CCOCC5)c(C(F)(F)F)c4)c4ccccc34)c2cc1OC` was run?
A: 16% (inactive)

Q: `Cc1cccc(NC(=O)CCc2ccc(N3C(N)=NC(N)=NC3(C)C)cc2)c1` was tested. Which growth did it give?
A: 55.6% (inactive)

Q: For `CN(C)c1ncc(C#Cc2c(F)cccc2F)c2ccccc12`, which growth is on record?
A: 74.8% (inactive)

Q: Which growth does the source give for `O=C(NC(=S)Nc1ccc(Cl)cc1)c1ccccc1` here?
A: 78.7% (inactive)

Q: How did the growth turn out when `COc1cc2nc(C(=O)N3CCCCC3)cc(Nc3ccccc3)c2cc1OC` was run?
A: 97.3% (inactive)

Q: For `Oc1ccc(O)c(-[n+]2ccccc2)c1`, which growth is on record?
A: 105% (inactive)

Q: For `COc1cc2c(/C=C3/C(=O)Nc4ccc(O)cc43)c(Cl)n(Cc3cc(OC)c(OC)c(OC)c3)c2cc1C`, which growth is on record?
A: 13.3% (inactive)

Q: Which growth does the source give for `N#Cc1c(N)nc2c(c1N)C(c1ccc(Cl)cc1)C1=C(CCCC1=O)N2c1sc2c(c1C#N)CCCC2` (stereo not drawn) here?
A: 93.7% (inactive)

Q: Which growth does the source give for `COc1ccc2c(c1)nnn1c3ncccc3c(N=O)c21` here?
A: 15% (inactive)

Q: Which growth does the source give for `COc1cc(NC(C)CCCN2C(=O)c3ccccc3C2=O)c2nc(C)ccc2c1OC` (stereo not drawn) here?
A: 96.3% (inactive)

Q: With `O=C(Nc1ccc(F)cc1)Nc1ccc(Cl)c([N+](=O)[O-])c1` as the compound, how does the growth read?
A: 15.8% (inactive)

Q: With `COc1cc(/C=C/C(=O)c2c(C)n([O-])c3cc(C)c(C)cc3[n+]2=O)cc(OC)c1OC` as the compound, how does the growth read?
A: 79.2% (inactive)

Q: With `CCC1S/C(=N\N=C(/C)c2cccs2)N(c2ccccc2)C1=O` (stereo not drawn) as the compound, how does the growth read?
A: 105% (inactive)

Q: Which growth does the source give for `O=C(Nc1cccc([N+](=O)[O-])c1)c1ccc2ccccc2c1O` here?
A: 51.9% (inactive)

Q: `CC(C)(C)OC(=O)N1CCN(CCn2cc(C(F)(F)F)c3c(Cl)ncnc32)CC1` was tested. Which growth did it give?
A: 101% (inactive)

Q: Which growth does the source give for `COc1cc(NC(C)CCCN2C(=O)c3ccccc3C2=O)c2ncccc2c1OC` (stereo not drawn) here?
A: 69% (inactive)

Q: Which growth does the source give for `CSc1nc(N)nc2c1ncn2C` here?
A: 94.2% (inactive)

Q: `O=C1C(SCCO)=C(SCCO)C(=O)N1c1ccc(-c2ccccc2)cc1` was tested. Which growth did it give?
A: 129% (inactive)

Q: `OCc1cnccc1NC12CC3CC(CC(C3)C1)C2` was tested. Which growth did it give?
A: 103% (inactive)

Test system: SN12C renal
Assay: as above
Settings: 10 µM unless noted

Q: `COc1ccccc1N1CCN(CC(O)COc2c(Br)c(Br)c(Br)c3c2OC(C)(C)C3)CC1` (stereo not drawn) was tested. Which growth did it give?
A: 65.8% (inactive)

Q: For `CC(=O)N[C@@H](CNC(=O)c1cc(NC(=O)c2cc(NC(=O)c3cc(NC(=O)c4nccn4C)cn3C)cn2C)cn1C)CC(=O)Nc1cn(C)c(C(=O)Nc2cc(C(=O)Nc3cc(C(=O)Nc4cc(C(=O)NCCCN(C)CCCNC(=O)c5cccc(C(=O)O)c5)n(C)c4)n(C)c3)n(C)c2)n1`, which growth is on record?
A: 100% (inactive)

Q: `O=[N+]([O-])c1ccc(NS(=O)(=O)c2cc(Cl)ccc2Cl)c2ccccc12` was tested. Which growth did it give?
A: 45.8% (inactive)

Q: For `CN1CCN(C(=O)/C=C/c2ccc([N+](=O)[O-])o2)CC1`, which growth is on record?
A: 91% (inactive)

Q: `CCn1cc(/C=C2\Oc3cc(OCC#N)ccc3C2=O)c2cc(OC)ccc21` was tested. Which growth did it give?
A: 42.4% (inactive)

Q: With `S=c1ssnc1-c1ccccn1` as the compound, how does the growth read?
A: 38% (inactive)

Q: How did the growth turn out when `COc1ccc2c(c1)nnc1c3cccnc3[nH]c21` was run?
A: -22.2% (active)

Q: `COc1cccc(/C=N/C(=S)NC2(C)C3CCC(C3)C2(C)C)c1O` (stereo not drawn) was tested. Which growth did it give?
A: 100% (inactive)

Q: How did the growth turn out when `CC1(C)Cc2c(Br)c(Br)c(Br)c(OCC(O)CN3CCN(c4ccccn4)CC3)c2O1` (stereo not drawn) was run?
A: 106% (inactive)

Q: `O=C1OC(c2ccc(-c3ccccc3)cc2)=C/C1=C/C=C/c1ccccc1` was tested. Which growth did it give?
A: 99.9% (inactive)

Q: Which growth does the source give for `CCCCCn1ncc(-c2c(O)c(O)cc3c(O)c(-c4c(C)cc5c(-c6cnn(CCCCC)n6)c(O)c(O)cc5c4O)c(C)cc23)n1` here?
A: 18.6% (inactive)

Q: For `CCC1S/C(=N\N=C(/C)c2cc3ccccc3o2)N(c2ccccc2)C1=O` (stereo not drawn), which growth is on record?
A: 120% (inactive)

Q: Which growth does the source give for `CS(=O)(=O)OCC(COS(C)(=O)=O)C(c1ccccc1)c1ccccc1` here?
A: 89.2% (inactive)

Q: For `CC(=O)c1cc2c(N)c(C(=O)Nc3cccc(Cl)c3)sc2nc1C`, which growth is on record?
A: 92.6% (inactive)

Q: Which growth does the source give for `ClC1c2ccccc2CCc2ccccc21` here?
A: 103% (inactive)

Q: Which growth does the source give for `CCOC(=O)C(C)(CSSCC(C)(NC(=O)c1ccc2ccccc2c1)C(=O)OCC)NC(=O)c1ccc2ccccc2c1` (stereo not drawn) here?
A: 104% (inactive)

Q: For `COc1ccccc1S(=O)(=O)Nc1ccc2c3c(cc(-c4ccoc4)nc13)C(=O)N2C`, which growth is on record?
A: 82.3% (inactive)

Q: `CN1CCN(Cn2nc(-c3cc(Cl)cc(Cl)c3Cl)n(/N=C/c3ccc(Cl)cc3)c2=S)CC1` was tested. Which growth did it give?
A: 96.4% (inactive)

Q: For `Cc1ccn2cc(Cc3cc(=O)oc4c3ccc3ccccc34)c(=O)nc2c1`, which growth is on record?
A: 96.4% (inactive)

Q: How did the growth turn out when `C=C1C(=O)O[C@H]2[C@H]1CC/C(COC(=O)c1ccc(Br)cc1)=C\CC[C@@]1(C)O[C@@H]21` was run?
A: -22% (active)

Q: Which growth does the source give for `COc1cc2ncnc(Oc3ccc(NC(=O)Nc4ccc(CN5CCOCC5)c(C(F)(F)F)c4)c4ccccc34)c2cc1OC` here?
A: 8.87% (active)

Q: With `Cc1cccc(NC(=O)CCc2ccc(N3C(N)=NC(N)=NC3(C)C)cc2)c1` as the compound, how does the growth read?
A: 30.3% (inactive)

Q: Which growth does the source give for `CN(C)c1ncc(C#Cc2c(F)cccc2F)c2ccccc12` here?
A: 78.8% (inactive)

Q: How did the growth turn out when `O=C(NC(=S)Nc1ccc(Cl)cc1)c1ccccc1` was run?
A: 98.4% (inactive)

Q: `COc1cc2nc(C(=O)N3CCCCC3)cc(Nc3ccccc3)c2cc1OC` was tested. Which growth did it give?
A: 98.9% (inactive)

Q: Which growth does the source give for `Oc1ccc(O)c(-[n+]2ccccc2)c1` here?
A: 98.1% (inactive)

Q: How did the growth turn out when `COc1cc2c(/C=C3/C(=O)Nc4ccc(O)cc43)c(Cl)n(Cc3cc(OC)c(OC)c(OC)c3)c2cc1C` was run?
A: 59.6% (inactive)

Q: How did the growth turn out when `N#Cc1c(N)nc2c(c1N)C(c1ccc(Cl)cc1)C1=C(CCCC1=O)N2c1sc2c(c1C#N)CCCC2` (stereo not drawn) was run?
A: 95.4% (inactive)

Q: Which growth does the source give for `COc1ccc2c(c1)nnn1c3ncccc3c(N=O)c21` here?
A: -80.4% (active)

Q: For `COc1cc(NC(C)CCCN2C(=O)c3ccccc3C2=O)c2nc(C)ccc2c1OC` (stereo not drawn), which growth is on record?
A: 92.1% (inactive)

Q: For `O=C(Nc1ccc(F)cc1)Nc1ccc(Cl)c([N+](=O)[O-])c1`, which growth is on record?
A: 15.8% (inactive)

Q: `COc1cc(/C=C/C(=O)c2c(C)n([O-])c3cc(C)c(C)cc3[n+]2=O)cc(OC)c1OC` was tested. Which growth did it give?
A: 72.8% (inactive)

Q: For `CCC1S/C(=N\N=C(/C)c2cccs2)N(c2ccccc2)C1=O` (stereo not drawn), which growth is on record?
A: 135% (inactive)

Q: With `O=C(Nc1cccc([N+](=O)[O-])c1)c1ccc2ccccc2c1O` as the compound, how does the growth read?
A: 50.5% (inactive)

Q: How did the growth turn out when `CC(C)(C)OC(=O)N1CCN(CCn2cc(C(F)(F)F)c3c(Cl)ncnc32)CC1` was run?
A: 71.9% (inactive)

Q: Which growth does the source give for `COc1cc(NC(C)CCCN2C(=O)c3ccccc3C2=O)c2ncccc2c1OC` (stereo not drawn) here?
A: 109% (inactive)

Q: `CSc1nc(N)nc2c1ncn2C` was tested. Which growth did it give?
A: 97.6% (inactive)

Q: With `O=C1C(SCCO)=C(SCCO)C(=O)N1c1ccc(-c2ccccc2)cc1` as the compound, how does the growth read?
A: 72.4% (inactive)

Q: `OCc1cnccc1NC12CC3CC(CC(C3)C1)C2` was tested. Which growth did it give?
A: 105% (inactive)
